Experimental data as given in the supplement of paper PMC11417369.
Whole data set: some 25,000 sequences, median “ln(normalized median fluorescence intensity)” near 6.7, cut for the highest 2% near 10. The full list was thinned out, with the highest values kept by preference.

Each sequence was assayed on PfHDP1 homeodomain (GST-tagged) (assay: gcPBM binding intensity (ln(normalized median fluorescence intensity)); higher = stronger DNA binding).
How it was run: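 After 1 h on an Agilent 4 × 180k array of primer-extended double-stranded 36-bp intergenic genomic probes and negative controls, bound GST-tagged P. falciparum DNA-binding domains were detected with Alexa488 anti-GST antibody and scanned at 488 nm. The domains had been expressed in E. coli, and binding took place in 1× PBS with 1% milk, 0.2 mg/ml BSA, 0.5% salmon testes DNA and 0.03% Triton X-100. Binding intensity is the highest Masliner-normalised natural-log median intensity across replicate spots of either probe orientation.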

Sequence | gcPBM binding intensity (ln)
AATGGGGAAGGTTCTACACACAACGCAAATGCCTTA [CACACA_site2758] | 6.41
TATGTGTGCAAAAACTGTACACATTAAAGGTATATA [XGTACX_site7627] | 10.3
TGTATATATAAACATGCACACGTGGTTGTATATATA [CACACA_site9078] | 8.31
AGGGAATATTTTTATGCATGTGCTTACACATTACAA [TGCATGCA_site830] | 6.83
AATTTAATATAATGCACACATAAAAAAAAAAAATTC [CACACA_site1504] | 10.6
AGATATATAAATATTACACACTATATATCTATTTAT [CACACA_site6466] | 6.64
TCGTAGTTACTATGGCAAGAAAATAAACGGTCTTGT [GTGCAC_negctrl_site684] | 6.6
TAATTCACATTTTATACACACATTCGAACCTTTTTT [CACACA_site3341] | 6.88
ATATACACATATACATGTACAAATATATATACACAT [XGTACX_site2986] | 6.9
TTTTTCTTTATTAGCACACATAATATTATATATGTG [CACACA_site2629] | 7.1
AATATATCTTATTTAACACACACAAAGAAAATAGAA [CACACA_site9242] | 7.34
CTTAAATTTTTAAATACACACATACACCCATACACA [CACACA_site4461] | 7.25
TTATTATTCATATATTCACACATTAAAATTTTTCAA [CACACA_site4243] | 6.62
TAATTATTACACGGTATTATATATAATATGTTAAAA [GTGCAC_negctrl_site134] | 6.6
TATGTATATATATTAACACACAAAAAAAAAAAAAAA [CACACA_site1812] | 6.2
TATATACATATATGCACACAAAAAAATATATATTTT [CACACA_site1729] | 10.1
TCCTTAAAATATATCACACATTTCGTTCATTTATAA [CACACA_site4346] | 6.65
TATATATAATATTATACACACATATATGCATAATAT [CACACA_site54] | 7.56
ATATTTCATTAATGAACACACAAAGAGGTATATAAA [CACACA_site1519] | 6.86
TATAATATTTGGTGCACACAAATTAACAACTGTTTA [CACACA_site3742] | 10.8
ATATATATTATGTGTGTGCACTTTTGTTATTATTAT | 9.03
TGTATGTTTGGGTGCACACATAAATATTATATATAG [CACACA_site3397] | 10.2
ATATTGATACATCCAATACACACTACATATAATGAT [CACACA_site1874] | 6.82
TAGAATGTATGTAGTGCACACCTCTATAATATATTA [CACACA_site1873] | 10.5

Sequence | gcPBM binding intensity (ln)
AAATATTACATACACGCACACATTAATATATTTAAA [CACACA_site2603] | 7.25
GACAATTATATGTAGGTGCATATACAAATTTTTTAA | 9.14
ATAGTATATCAAAATTTGTAAATCATTCTCAATAAA [CACACA_negctrl_site430] | 5.94
ATATATATATATATAGTGCATAAAATAAGTTTCTAA | 9.54
ATATTTTATGTAAAGGTGCAAAACAACATTAAAAAA | 9.97
ACAACAAAAATAAGCACACACAAATATACATACATA [CACACA_site7664] | 6.55
TAATTATGCCAACACACACACACACCCAACTAAAAA [CACACA_site8823] | 6.96
TAAGGAAAAAATTATAGTACATAATAAATGTATATA [XGTACX_site8328] | 6.15
TTTTATATAAATATCACACACACACGCATGTTTTAA [CACACA_site6187] | 6.71
ATAAAAATATTATAAGCACACATATATATATATATA [CACACA_site8781] | 9.54
ATTAAATTTCCTTGAGTGCACATTTTGTTAAAATAT | 9.29
TTTATATTCTTAAGTGTGCACTATATATATATATAT [GTGCAC_site9719] | 10.5
AATATATTGCACCATTGGACCTGAATAATTCTTCCA [CACACA_negctrl_site1071] | 11.4
TATAAACCTTTTTGCACGCACACAAAAAAAAAATAA [CACACA_site168] | 9.61
TAAAATAAATTGTGCACACATATTTATAAATATGAA [CACACA_site2331] | 10.7
ATTTTAAAAAGGATAGTGCAAATGTTAAAATAGGAC | 9.91
AAAAAAAAAAAATGTGTGCACATTATTTCAACTTAA | 10
GAAAATAAAATAAATGCATGTAAATTTAATGTAATG [TGCATGCA_site996] | 6.88
ACATTGCACCCGTGCACACATAGAAAAATAATTCTT [CACACA_site409] | 10.3
ATAAAGCCATACAATACACACATTTTACATGGGGGT [CACACA_site9072] | 7.27
TATATGTATAGAAAATGTACATATAAATATATATAT [XGTACX_site3420] | 7.94
TTTATAAAATTTATTGCACACAATTATTTTATAATT [CACACA_site2489] | 9.98
TTTCCGTATAATTTTGCACACGAATATAAATTTGAT [CACACA_site137] | 10.3
TTTATGTATTTTTATGCACACATGCGTGGCTTATAT [CACACA_site4374] | 10.4

Sequence | gcPBM binding intensity (ln)
AAATAATAAAAAAAATGTACACGTAAATATTATATT [XGTACX_site8125] | 6.99
GAATGCCTTGAAAATAGTACAATTAAGAAAAAATAC [XGTACX_site8002] | 6.53
AAAAATATAAAAATAGCACACATATATACATATATA [CACACA_site7901] | 6.67
AAATAAAGAATATAAATACACACTTAAATATATATT [CACACA_site4007] | 6.44
AAAAAAGATAATTATGCACACACACCCACCCACCCA [CACACA_site8825] | 9.38
GTGCAAAATATTTTTACACACAAATTTTTACAACAG [CACACA_site3357] | 8.07
ATAATTATTCTTATGGTGCACTGAATATACATGTTG [GTGCAC_site9760] | 9.5
TATATATTTATTAAATGTACATAACAAAAATGGTAT [XGTACX_site3577] | 7.05
TAGTATAATATGAACACACACACACGCACAAAAAAA [CACACA_site7035] | 7.3
ATATATATATTAATTACACACAAAAAAAAAAAAAAA [CACACA_site1165] | 7.49
AATTATTAGCGTGGTGTGCACAAAATTATGGACACA | 9.8
TCATATTATAAATAAATAAATAAATATATATATATA [CACACA_negctrl_site577] | 8.76
CCATTTTAAATATGCACACAGATGCACTAACCCATT [CACACA_site1883] | 9.9
TTATATGTATTTCTTTGTACACATTTTTATATATAT [XGTACX_site1462] | 7.16
AAAAAATAAAAAGATACACACATATGTATAATATAC [CACACA_site1496] | 6.83
AAATAAAATTTTATGTGTACGCAAAAAGTTGTAAGC [XGTACX_site8911] | 7.29
GTGTATTTGGTGCGCACACACATGCAAAAAGAAATA [CACACA_site4768] | 9.15
ACATAAGATGAAAAATGTACATTCAAAAAATGAAAT [XGTACX_site3227] | 6.52
ATCCCCATAAAAAATACACACAAATATTTATACATA [CACACA_site1001] | 6.79
TAAATTATATTATGCACACTTAAAAATATATTTAAC [CACACA_site3512] | 9.29
ATACTATAATATAAAACACACATATGTACCTTCTAA [CACACA_site7323] | 6.67
AAAAAAAAAAAATGCACACATATATTTCCATATACA [CACACA_site1471] | 9.96
TATATATCTTTATGCACACACAAAGAAAATTTTCCT [CACACA_site7366] | 10.5
TTTAATTATTAAATGGTGCACTTGAAATATAAAAAT | 10.1

Sequence | gcPBM binding intensity (ln)
TATATATATATATGTATGCACTTTAATTTTATAAGG | 9.31
ATAAAATATAAAAACGCACACAATTATAAGGGTGTA [CACACA_site177] | 6.96
TCAAAAGAATAATTGGTGCAAATTATATAATATAAT [GTGCAC_site9804] | 10.5
TTTATGACTTGAAAAAGTACACATATATTTATGCAA [XGTACX_site5451] | 6.31
TATTTTATCATTTGCACACGCACACCCACATAAAAA [CACACA_site354] | 10.5
ATATATAGAATGTGTACACACATATGTATTTATATA [CACACA_site810] | 6.7
TTTTTTCATATAAATACATGCACACAAAAATATCAA [TGCATGCA_site602] | 8.53
ACAATTTTATTTAAAGTGCATGTAAAATTAAAACTT | 7.44
TTATATAATTTAATAGTGCAATTATATTAATTTTTC | 8.66
CAGTTAATGTTGGTACTTTATATAAAAATGATATGA [CACACA_negctrl_site1600] | 6.67
ATACATTTATTGTATTGTACATAATATTATATATTC [XGTACX_site7115] | 6.55
ACATGTTTTATGTGCACACAAAGTTGTTATGAGGTT [CACACA_site4031] | 10.7
ATATATGTAACATATTGTACATATATGTATGTATGT [XGTACX_site3281] | 6.97
CACTTTTTTTAAATGTGTACGTATATGAAAATATCA [XGTACX_site4854] | 6.38
GTATTATATTTCAACTGTACGTAAAACTATTAAAAT [XGTACX_site3679] | 6.55
AGTGAGAAATACATAATAATACATTATGTGCATATT [XGTACX_negctrl_site247] | 10.7
CTTATTTTGTTATAAGTGCATTTTTTAAAATTTCTT | 8.33
TTCATTCAAATTAACGTGCACATTATTAGTAAAAAC | 10.7
ATGTCTAATTTTGATGCACACTTTTGTGCAATTAAA [CACACA_site5589] | 11
AAGACAAATTTTACATGTACAAATATATTACATATA [XGTACX_site7060] | 6.83
TTAATATGAAATAAATGTACATAATACATAATAAAA [XGTACX_site6194] | 6.44
CTTAAAATATATTTAGTGCATATACTAATATATTAT | 8.9
